Screen size: about 420,000 compounds; about 64,000 (15%) were called active. Not shown: some 27% with an inconclusive outcome. A selection follows. A number with no mark means an inactive call. The call rests on the fitted dose curve; in most records, active means well fitted inhibition curve with a large enough effect; inconclusive means small, poorly fitted or top-dose-only effect; inactive means flat fitted curve, though single readings scatter. Square brackets hold non-standard residues; d marks the D form. Peptide text beside a SMILES is read from it. ξ: configuration not given here. Ac5c = NC1(C(=O)O)CCCC1; ξS = NC(CO)C(=O)O
Test: qHTS for Inhibitors of human tyrosyl-DNA phosphodiesterase 1 (TDP1): qHTS in cells in absence of CPT; further: nearly all actives have a fitted effect of over 55% in size
Conditions: DT40 Tdp1-/- hTDP1 cells, no CPT, ATP luminescence, 48 h; activity change, negative = growth inhibition: at 46.2 µM (top of the series)
Method in brief: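 Chicken DT40 Tdp1-/- cells complemented with human TDP1, screened without camptothecin (DMSO vehicle only), 400 cells/well. Compounds pin-transferred, cells incubated at 37 °C for at least 48 hr. Growth read as ATP-dependent luminescence (CellTiter-Glo, 30 min at RT).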
On the % scale 0 is the no-effect control and ±100 the full control effect; potency means the concentration at half of the fitted maximal effect.

Compound	activity change, negative = growth inhibition [%]	Potency
Fc1ccc(/C=N/Nc2nc(-c3cccnc3)nc3ccccc23)cc1	–	16.4 µM (active)
CCN1CCCC1CNC(=O)c1cc2cc(OC)c(OC)cc2[nH]1 (stereo unspecified)	11.2	–
CCc1c(C)sc(NC(=O)/C=C/c2ccc3c(c2)OCO3)c1C(=O)OC	-0.669	–
Cc1ccc(NC(=O)Nc2nnc(-c3ccncc3)s2)cc1	–	11.6 µM (active)
CCc1nccn1CCC(=O)N1CCCC(N2CCN(c3ccccc3F)CC2)C1 (stereo unspecified)	-2.17	–
CC(=O)Nc1ccc2nc(SCCOc3cc(C)cc(C)c3)sc2c1	–	16.4 µM (active)
O=C(c1cn(CC2CCCN(Cc3cc4ccccc4s3)C2)nn1)N1CCCC1 (stereo unspecified)	-9.65	–
CCC1=C(C(=O)OC)C(c2cc(OC)ccc2OC)C(C#N)=C(N)O1 (stereo unspecified)	-25	–
CC12CN3CCN(CC(C3)/C1=N\NC(=O)c1ccccc1N)C2	2.03	–
COc1ccc(CCNC(=O)COC(=O)Cc2cccc(F)c2)cc1	-11.1	–
CCc1ccc(CNC(=O)C2CCN(c3nn4cc(-c5ccc(F)cc5)nc4s3)CC2)cc1	-16.1	–
CC(=O)C1C(c2ccc(Cl)cc2)c2c(n[nH]c2C)CC1(C)O (stereo unspecified)	3.21	–
CC(=O)Nc1c2c(nn1-c1ccc(C)cc1C)CS(=O)C2 (stereo unspecified)	-7.3	–
CCC(=O)NC(Nc1cc(C)ccn1)(C(F)(F)F)C(F)(F)F	-7.28	–
Cc1ccc(S(=O)(=O)N(C)c2ccc(OCC(=O)NC3=NCCS3)cc2)cc1	1.46	–
Cc1ccccc1CSCC(=O)NC(=O)NC(C)(C)C	-25.3	–
CCOC(=O)CSc1nc2c(sc(=S)n2CCc2ccccc2)c(=O)n1Cc1ccco1	–	16.4 µM (active)
CCN1C[C@@H]2[C@@H]3C(=O)N(C)C(=O)[C@@H]3[C@](C)(C1=O)N2C(=O)c1ccccc1	-1.14	–
O=C(CCn1c(=O)c2sccc2n(Cc2ccc(F)cc2)c1=O)NCc1ccc2c(c1)OCO2	-25.3	–
COc1cccc(CNC(=O)CN2C(=O)CCc3cc(S(=O)(=O)N4CCOCC4)ccc32)c1	-0.508	–
CCN(C(=O)COC(=O)C1CCN(S(=O)(=O)c2ccc(C)c(C)c2)CC1)C1CCS(=O)(=O)C1 (stereo unspecified)	-4.69	–
O=c1c([N+](=O)[O-])cccn1Cc1ccc(F)cc1Cl	–	20.6 µM (active)
O=C(NC1CCCC1)C(c1c(F)cccc1Cl)N(C(=O)c1csnn1)C1CC1 (stereo unspecified)	-3.6	–
Nc1c(N(CCO)C(=O)C2CCCCC2)c(=O)[nH]c(=O)n1Cc1ccccc1	-28.9	–

Compound	activity change, negative = growth inhibition [%]	Potency
CCc1cc2c(=O)n(-c3ccccc3)c(SCC(=O)O)nc2s1	4.2	–
COc1ccc(Cl)cc1N(CC(=O)N1CCCCC1)S(C)(=O)=O	-8.52	–
COc1ccc(-c2c(NC(=O)c3ccco3)oc3ccc(Cl)cc3c2=O)cc1	-0.195	–
Cc1ccc(CC2CC(=O)N(c3ccc4c(c3)OCCO4)C2=O)cc1 (stereo unspecified)	-5.08	–
CCCCN1CCNC1=S	-4.02	–
CC1C(=O)N(Cc2ccccc2)c2ccccc2N1C(=O)c1ccccc1 (stereo unspecified)	–	13 µM (active)
Cc1cccc(CNS(=O)(=O)c2ccc(-c3cnc(C4CC4)o3)cc2)c1	–	16.4 µM (active)
O=C(c1ccco1)N1CCN(C(=O)C2CC(c3ccc(F)cc3)=NO2)CC1 (stereo unspecified)	8.49	–
COc1ccc(C(=O)NC(=S)Nc2ccc(Cl)cn2)cc1OC	-0.228	–
COc1ncnc2sc3c(c12)CCCC3	-6.77	–
CCN(C(=O)COC(=O)c1c(NC(C)=O)sc(C)c1C)C1CCS(=O)(=O)C1 (stereo unspecified)	-12.8	–
C[C@@H]1NC(=O)c2cc([N+](=O)[O-])cc(F)c2NCCC[C@@H](C(N)=O)NC(=O)[C@H](CC(N)=O)NC1=O	15.3	–
CCn1c(COc2ccccc2)nnc1SCC(=O)NCc1ccco1	-37.1	–
Cc1noc(C)c1S(=O)(=O)N(CC(=O)Nc1ccc2c(c1)OCCO2)c1ccc(C(C)C)cc1	–	14.6 µM (active)
COc1ccc(-c2[nH]c3c(c2-c2c(-n4cccc4)n(C)c(=O)n(C)c2=O)c(=O)n(C)c(=O)n3C)cc1	-7.33	–
Cc1cc(C)cc(NC(=O)NC2CCCCCCC2)c1	3.43	–
CCOC(=O)C(CO)NC(=O)C1(NC(C)=O)CCCC1 (stereo unspecified) (Ac-[Ac5c]-[ξS]-OEt)	18.1	–
NC(=O)C1CCN(C(=O)CC2C(=O)NCCN2Cc2cccc(Oc3ccccc3)c2)CC1 (stereo unspecified)	8.81	–
CCOc1ccc(C(C)=O)cc1COC(=O)CNC(=O)c1cccs1	-6.35	–
CCCCN1C(=O)/C(=C/C=C2/C=Cc3ccccc3N2CC)SC1=S	–	8.2 µM (active)
CCc1nc(-c2cc(S(=O)(=O)N3CCN(c4ccc(OC)cc4)CC3)ccc2OC)no1	-7.81	–
O=C(NC1CCCC1)C(c1ccco1)N(C(=O)c1csnn1)c1ccccc1 (stereo unspecified)	-9.4	–
COC(=O)c1nc(NC(=O)c2ccc(F)cc2)n[nH]1	-20.9	–
CC1=C(C(=O)N(C)C)CC(CC(=O)NCCc2ccccn2)C(=O)N1CCC1=CCCCC1 (stereo unspecified)	-10.7	–

Compound	activity change, negative = growth inhibition [%]	Potency
COc1ccc(CC(=O)NC2CCSc3ccccc32)cc1OC (stereo unspecified)	-6.31	–
Cc1ccc(NS(=O)(=O)c2ccc(C(=O)NCCCN3CCOCC3)cc2)cc1	-3.36	–
COC(=O)C1=C(C)N(C)C(=S)NC1c1cc(OC)ccc1OC (stereo unspecified)	-6.15	–
CC(=O)NCCC(=O)Nc1cc(S(=O)(=O)N2CCOCC2)ccc1N1CCOCC1	4.67	–
COc1cc(=O)n2c(c1C(=O)NC(C)c1ccco1)CCN(Cc1cc(C)cc(C)c1)CC2 (stereo unspecified)	-11.3	–
COc1ccc(F)cc1C(=O)C1CCCN(C(=O)CCc2ccccn2)C1 (stereo unspecified)	–	18.4 µM (active)
CCCCCCCCc1c(O)nc(-n2[nH]c(C)c(CCO)c2=O)[nH]c1=O	-8.48	–
O=S(=O)(Cc1cc(Cl)nc(-c2cccnc2)n1)c1ccccc1	-24.3	–
COCCOC(=O)C1=C(C)NC(=O)CC1c1cc2c(cc1Br)OCO2 (stereo unspecified)	-12.9	–
COc1ccc(N(CC(=O)N/N=C/c2cccc3c2OCCO3)S(=O)(=O)c2ccc(NC(C)=O)cc2)cc1	-22.6	–
Cc1ccc(S(=O)(=O)c2c(N)n(C)c3nc4ccccc4nc23)cc1	–	13 µM (active)
COc1ccc([C@H]2CC(=O)C=C(c3ccc(CO)cc3)C2)cc1	-19.7	–
COc1ccccc1CCC(=O)OCC(=O)N1CCN(S(=O)(=O)c2ccc(C)cc2C)CC1	–	23.1 µM (active)
COc1ccc(-c2c3c(=O)n(C)c(=O)n(C)c3cn2NC(C)=O)cc1	1.83	–
O=S(=O)(N1CCOCC1)N1CCN(c2ccccc2F)CC1	-6.21	–
Cc1ccccc1CC1(CO)CCCN(C(=O)c2cc(-c3ccccc3)no2)C1 (stereo unspecified)	–	29.1 µM (active)
CC(C)(C)n1ncc2c(=O)n(Cc3ccc(Cl)cc3)cnc21	–	23.1 µM (active)
O=C(CN(Cc1ccccc1)C(=O)c1ccc2c(c1)OCCO2)NCc1ccc2c(c1)OCO2	-23.2	–
O=C(Oc1cccnc1)c1cc2ccccc2oc1=O	-3.98	–
Cc1cccc(-c2nnc(SCC(=O)O)n2Cc2ccccc2)c1	4.53	–
COc1cccc2cc(C(C)N(CCCN3CCOCC3)C(=O)Nc3ccc(Cl)cc3)oc12 (stereo unspecified)	–	23.1 µM (active)
CC1(C)S[C@@H]2[C@H](N=CN3CCCCCC3)C(=O)N2[C@H]1C(=O)O	-23.2	–
CC1CCN(C(=O)CN(c2ccc(Oc3ccccc3)cc2)S(C)(=O)=O)CC1	–	13 µM (active)

From PubChem BioAssay AID686978 (National Center for Advancing Translational Sciences (NCATS), 2013)
